Measurements reported in the supplement of paper PMC10646978.
± gives the standard deviation.

Legend:
Conditions in all cases: modulator concentration 10 µM
[1] = test system: RAW-Dual (murine macrophage reporter line); assay: NF-kB reporter (SEAP) activity fold change vs agonist alone; higher = enhanced NF-kB activity
In short: (§1)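 Compound reached 10 μM final in each well by pin transfer, onto RAW-Dual murine macrophage reporter cells seeded at 50 000 per well in 384-well plates. After 1 hour at 37 °C, the cells were stimulated overnight with a PRR agonist. SEAP in the supernatant was read with QUANTI-Blue at 620 nm absorbance for NF-κB, and Lucia luciferase was read with QUANTI-Luc luminescence for IRF. Each signal was turned into fold change against the mean agonist-only control on the same plate, and two replicate plates were averaged with propagated errors.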

[2] = test system: RAW-Dual (murine macrophage reporter line); assay: IRF reporter (Lucia luciferase) activity fold change vs agonist alone; higher = enhanced IRF activity
In short: as §1

[3] = test system: RAW-Dual (murine macrophage reporter line); assay: viability score (confluency relative to resting cells, overnight) (fraction); higher = more viable, active = viable (0.7 or more)
In short: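 In 384-well plates, RAW-Dual macrophages received compound at a final 10 μM overnight. Two confluency masks were then made with IncuCyte software from IncuCyte images of all imaged wells. The viability score is defined as confluency relative to resting cells. Passing the cutoff required both masks to lie above 70% of resting cells.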

[4] = agonist: CpG ODN 1826 0.5 ug/mL

| Compound | NF-kB reporter [1, 4] | NF-kB reporter ([1]; agonist: LPS 0.1 ug/mL) | NF-kB reporter ([1]; agonist: MPLA […]) | IRF reporter ([2]; agonist: 3'3'-cGAMP 10 ug/mL) | IRF reporter ([2]; agonist: LPS 0.1 ug/mL) | IRF reporter ([2]; agonist: MPLA […]) | viability score [3] |
| --- | --- | --- | --- | --- | --- | --- | --- |
| Cc1[nH]nc(-c2ccc(OCc3ccccc3)c(C)c2O)c1-c1cnn(-c2ccccc2)c1 | 0.892 ± 0.073 | 1.1 ± 0.077 | 0.784 ± 0.049 | 0.95 ± 0.026 | 1.58 ± 0.19 | 1.11 ± 0.095 | 1.01 (active) |
| CC(C)(C)c1ccc(C2=NC(=Cc3cccc4ccccc34)C(=O)O2)cc1 | 0.986 ± 0.078 | 1.05 ± 0.082 | 0.97 ± 0.034 | 0.857 ± 0.11 | 1.1 ± 0.11 | 1 ± 0.19 | 1 (active) |
| NC(=O)Cn1c(COc2ccccc2Cl)nc2ccccc21 | 1.35 ± 0.32 | 1.03 ± 0.051 | 0.96 ± 0.07 | 1.01 ± 0.034 | 1.26 ± 0.16 | 1.27 ± 0.21 | 0.994 (active) |
| COC(=O)C1C(c2ccccc2)C(C(=O)Oc2ccc(C(C)=O)cc2)C1c1ccccc1 (configuration not stated) | 0.895 ± 0.069 | 0.939 ± 0.046 | 1.16 ± 0.1 | 0.908 ± 0.06 | 1.17 ± 0.1 | 1.28 ± 0.15 | 1.02 (active) |
| C=CCNC(=O)CN(Cc1ccccc1)S(=O)(=O)c1ccc(OC)c(OC)c1 | 0.684 ± 0.4 | 0.886 ± 0.078 | 0.946 ± 0.089 | 0.916 ± 0.029 | 1.11 ± 0.14 | 1.13 ± 0.17 | 1.04 (active) |
| NC(=O)c1ccccc1O | 1.18 ± 0.28 | 1.01 ± 0.051 | 0.978 ± 0.085 | 0.945 ± 0.032 | 1.23 ± 0.14 | 1.19 ± 0.16 | 0.993 (active) |
| Cc1ccc(CCNc2ccccc2C)cn1 | 1.05 ± 0.084 | 0.931 ± 0.11 | 1.2 ± 0.12 | 1 ± 0.067 | 1.35 ± 0.21 | 1.73 ± 0.39 | 0.993 (active) |
| C=C1CCN([C@H](C)[C@](O)(Cn2cncn2)c2ccc(F)cc2F)CC1 | 1.21 ± 0.12 | 0.941 ± 0.11 | 0.986 ± 0.095 | 1.19 ± 0.054 | 1.73 ± 0.16 | 1.3 ± 0.15 | 0.134 (inactive) |
| CNC(CC(=O)O)C(=O)O (configuration not stated) | 0.986 ± 0.073 | 1.08 ± 0.073 | 0.978 ± 0.028 | 0.943 ± 0.054 | 0.942 ± 0.094 | 0.948 ± 0.078 | 1 (active) |
| CCCN1CCC(NCCc2ccc(Cl)cc2)CC1 | 1.18 ± 0.069 | 0.97 ± 0.081 | 1.1 ± 0.036 | 0.761 ± 0.028 | 0.994 ± 0.065 | 0.943 ± 0.11 | 0.995 (active) |
| CC(=O)SCC(Cc1ccccc1)C(=O)NCC(=O)OCc1ccccc1 (configuration not stated) | 1.01 ± 0.075 | 0.997 ± 0.07 | 0.99 ± 0.045 | 0.967 ± 0.08 | 0.76 ± 0.027 | 0.785 ± 0.087 | 1 (active) |
| CCC(=O)c1ccc(N2CCCCCC2)c(F)c1 | 0.864 ± 0.067 | 0.96 ± 0.074 | 1.14 ± 0.16 | 1 ± 0.048 | 1.61 ± 0.1 | 2.1 ± 0.18 | 0.982 (active) |
| O=C(NCCCc1cnc2ncnn2c1)c1cccc2ccccc12 | 0.88 ± 0.039 | 0.857 ± 0.071 | 1.06 ± 0.059 | 1.02 ± 0.057 | 1.23 ± 0.14 | 1.45 ± 0.39 | 0.98 (active) |
| C=C1C(=O)OC2CC3(C)CCCC(C)C3=CC12 (configuration not stated) | 0.85 ± 0.054 | 0.72 ± 0.068 | 0.685 ± 0.06 | 0.0319 ± 0.0039 | 0.738 ± 0.059 | 0.839 ± 0.15 | 0.73 (active) |
| CNCC[C@H](Oc1cccc2ccccc12)c1cccs1.Cl | 0.377 ± 0.037 | 0.925 ± 0.1 | 1.29 ± 0.069 | 1.41 ± 0.1 | 1.16 ± 0.18 | 1.24 ± 0.31 | 0.323 (inactive) |
| COc1ccc(S(=O)(=O)NCc2ccnc(-c3ccncc3)c2)cc1Cl | 0.831 ± 0.098 | 1.06 ± 0.1 | 0.964 ± 0.16 | 0.388 ± 0.02 | 0.969 ± 0.07 | 1.11 ± 0.11 | 0.999 (active) |

| Compound | NF-kB reporter [1, 4] | NF-kB reporter ([1]; agonist: LPS 0.1 ug/mL) | NF-kB reporter ([1]; agonist: MPLA […]) | IRF reporter ([2]; agonist: 3'3'-cGAMP 10 ug/mL) | IRF reporter ([2]; agonist: LPS 0.1 ug/mL) | IRF reporter ([2]; agonist: MPLA […]) | viability score [3] |
| --- | --- | --- | --- | --- | --- | --- | --- |
| CCOc1ccc(CC(=O)N2C3C=CCC2CC3)cc1 (configuration not stated) | 0.942 ± 0.1 | 1.09 ± 0.1 | 1.01 ± 0.061 | 1.02 ± 0.047 | 1.22 ± 0.16 | 1.31 ± 0.47 | 0.971 (active) |
| CC1CCc2nnc(OCC3CCCN3C)cc2C1 (configuration not stated) | 0.837 ± 0.051 | 0.793 ± 0.11 | 0.99 ± 0.059 | 0.972 ± 0.061 | 1.19 ± 0.25 | 1.22 ± 0.48 | 0.996 (active) |
| Cn1cnc2cc(NCc3ccc(Br)cc3)ccc21 | 0.882 ± 0.14 | 0.762 ± 0.076 | 0.984 ± 0.1 | 0.805 ± 0.045 | 1.06 ± 0.21 | 1.13 ± 0.25 | 0.984 (active) |
| Cc1ccc(Nc2nc(Cl)nc(Nc3ccc(C(C)C)cc3)n2)cc1 | 0.851 ± 0.067 | 1.06 ± 0.078 | 1.19 ± 0.13 | 0.828 ± 0.045 | 1.1 ± 0.19 | 1.33 ± 0.32 | 1.03 (active) |
| CC1CCN(C2=NC(=O)C(=Cc3cccc4ccccc34)S2)CC1 | 1.06 ± 0.087 | 0.987 ± 0.076 | 0.954 ± 0.057 | 0.963 ± 0.05 | 1.54 ± 0.23 | 1.2 ± 0.18 | 1.01 (active) |
| CC(=O)Nc1cccs1 | 1.09 ± 0.14 | 1.06 ± 0.072 | 0.986 ± 0.035 | 0.944 ± 0.12 | 1.07 ± 0.11 | 1.04 ± 0.078 | 0.998 (active) |
| NC(C(=O)O)c1ccccc1F (configuration not stated) | 0.928 ± 0.11 | 0.966 ± 0.11 | 0.994 ± 0.039 | 0.939 ± 0.056 | 0.969 ± 0.053 | 0.81 ± 0.082 | 1 (active) |
| C=CCNC(=O)COc1ccccc1C | 0.782 ± 0.073 | 0.887 ± 0.042 | 0.985 ± 0.086 | 1.05 ± 0.048 | 1.36 ± 0.082 | 1.48 ± 0.16 | 1 (active) |
| COc1cc(OC)cc(C(=O)N2CCN(c3ccc(Nc4cccc(C)n4)nn3)CC2)c1 | 0.54 ± 0.042 | 0.981 ± 0.081 | 1.01 ± 0.029 | 0.904 ± 0.039 | 0.951 ± 0.096 | 1.12 ± 0.2 | 0.996 (active) |
| Cc1ccc(-c2ncnn2-c2ccc(Cl)cc2)cc1 | 0.922 ± 0.072 | 0.785 ± 0.051 | 1.02 ± 0.11 | 0.695 ± 0.036 | 1.26 ± 0.073 | 1.4 ± 0.15 | 1.01 (active) |
| Cc1ccc(Sc2c(C)nn(-c3ccccc3)c2OC(=O)C(C)(C)C)cc1 | 0.74 ± 0.07 | 0.87 ± 0.075 | 0.928 ± 0.12 | 0.557 ± 0.031 | 1.08 ± 0.1 | 1.03 ± 0.19 | 0.963 (active) |
| COc1ccc(S(=O)(=O)NCc2ccnc(N3CCOCC3)n2)cc1Cl | 1.02 ± 0.052 | 1.02 ± 0.08 | 0.919 ± 0.1 | 1.07 ± 0.06 | 1.07 ± 0.079 | 1.08 ± 0.4 | 1 (active) |
| O=C(CSc1nnc(COc2ccc(Cl)cc2)o1)N1CCCc2ccccc21 | 0.883 ± 0.044 | 1.12 ± 0.11 | 0.853 ± 0.086 | 0.885 ± 0.044 | 0.823 ± 0.05 | 0.866 ± 0.29 | 1.01 (active) |
| COC(=O)C1=CN(CC2CCCO2)C=C(C(=O)OC)C1c1ccsc1 (configuration not stated) | 0.898 ± 0.087 | 0.845 ± 0.057 | 1.12 ± 0.13 | 0.895 ± 0.041 | 1.41 ± 0.082 | 1.43 ± 0.18 | 1.01 (active) |
| NC(=O)NO | 1.31 ± 0.18 | 1.21 ± 0.29 | 0.96 ± 0.057 | 0.905 ± 0.028 | 1.44 ± 0.26 | 1.09 ± 0.084 | 1 (active) |
